# Source: PubChem BioAssay
# Values without a mark were called inactive. No rule for the calls is given here.
# Target: Pantothenate synthetase (Mycobacterium tuberculosis (strain ATCC 25618 / H37Rv)) (UniProt P9WIL5)
# Test: Recombinant Mtb pantothenate synthetase (PanC) inhibitors, coupled enzyme, confirmatory (AID 375);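 also: 0% = full reaction with vehicle and 100% = no enzyme background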
# Conditions: coupled enzyme assay; at 10 µM, stronger effect = higher value
# Sequence of Pantothenate synthetase (Mycobacterium tuberculosis (strain ATCC 25618 / H37Rv)) (P9WIL5 whole entry, looked up): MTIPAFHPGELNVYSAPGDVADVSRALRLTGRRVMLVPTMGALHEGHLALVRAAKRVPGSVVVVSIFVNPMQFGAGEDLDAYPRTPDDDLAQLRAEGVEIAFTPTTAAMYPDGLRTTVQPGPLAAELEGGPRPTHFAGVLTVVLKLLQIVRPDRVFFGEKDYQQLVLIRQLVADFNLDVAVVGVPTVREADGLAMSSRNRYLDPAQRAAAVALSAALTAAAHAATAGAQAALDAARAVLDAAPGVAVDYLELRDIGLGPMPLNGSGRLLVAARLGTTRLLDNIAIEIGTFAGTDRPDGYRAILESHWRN
row,Compound,inhibition
1,Cc1nnc2n(-c3ccc(Cl)cc3)c(=O)c3c4c(sc3n12)CN(C)CC4,3%
2,Cc1ccccc1NC(=O)C1Cc2ccccc2C(=O)O1 (centres undefined),0%
3,CCCC(=O)O[C@]1(C(=O)COC(C)=O)CC[C@H]2[C@@H]3C[C@H](F)C4=CC(=O)C=C[C@]4(C)[C@@]3(F)[C@@H](O)C[C@@]21C,0%
4,O=C1NC(=O)C2(CCC(C(=O)O)C2)N1 (centres undefined),11%
5,CCOC(=O)c1cc(-c2nnc(-c3ccc(Oc4ccccc4)cc3)o2)c(C)nc1C,0%
6,COCCNC(=O)Cn1cc2c(n1)CCCCC2,1%
7,O=c1c2ccccc2c(/C=N/n2cnnc2)c(O)n1-c1ccccc1,2%
8,CCC(=O)N1CCc2cc(OC)c(OC)cc2C1COc1ccc(C(=O)OC)cc1 (centres undefined),9%
9,O=C(Nc1ccc(Cc2ccncc2)cc1)C1CC1,0%
10,Cc1ccc(-n2nc3cc(Cl)c(NC(=O)c4ccco4)cc3n2)cc1,3%
11,Cn1c(=O)c2c(nc(SCC(=O)O)n2Cc2cccc(C(F)(F)F)c2)n(C)c1=O,8%
12,CCCCn1c(=O)[nH]c(=O)c2c1nc(-c1ccncc1)n2CCOC,1%
13,CCc1ccc(N2CC(C(=O)OCC(=O)Nc3cc(C)on3)CC2=O)cc1 (centres undefined),0%
14,CCc1c(C(=O)Nc2cc(C)ccc2OC)[nH]c(C)c1C(C)=O,0%
15,Cc1cccc(NC(=O)c2cc3n(n2)C(C(F)(F)F)CC(c2ccc4c(c2)OCO4)N3)c1 (centres undefined),4%
16,COC(=O)c1ccc(NC(=O)CN2CCCC2)cc1,0%
17,CN(C(=O)c1ccc(S(=O)(=O)NC2CCCC2)cc1)C1CCCCC1,5%
18,Cc1ncoc1C(=O)Nc1ccccc1C(N)=O,0%
19,CCOC(=O)c1sc2nc(SCC#N)n(CCCN3CCCC3=O)c(=O)c2c1C,0%
20,CC12CN3CC(C)(CN(C1)C3c1ccc(Cl)cc1Cl)C2=O (centres undefined),0%

row,Compound,inhibition
1,Cc1c(NS(=O)(=O)c2ccc3c(c2)c(=O)n(C)c(=O)n3C)c(=O)n(-c2ccccc2)n1C,14%
2,Cc1ccc(CCNC(=O)C2CCCN2S(=O)(=O)c2ccc3c(c2)CCC(=O)N3)cc1 (centres undefined),6%
3,CCOC(=O)c1c(C)c(C(=O)NCC2CCCO2)c(C)n1C (centres undefined),7%
4,CCCCC(=NCCO)C1=C(O)C(C(=O)OC)C(C)(C)CC1=O (centres undefined),8%
5,Cc1cc(C(C)(C)C)c(O)c(C)c1CC1=NCCN1,0%
6,O=C(Nc1ccccc1N1CCCCC1)c1ncoc1-c1ccc(F)cc1,1%
7,O=C(CCn1c(=S)[nH]c2ccccc2c1=O)NCC1CCCO1 (centres undefined),4%
8,O=C(NC1CCCCC1)C(c1ccc(Cl)cc1)N(C(=O)c1cnccn1)c1ccc2c(c1)OCO2 (centres undefined),0%
9,COC(=O)c1cc(NS(=O)(=O)c2ccc3c(c2)CCC(=O)N3)cc(C(=O)OC)c1,0%
10,COc1ccc(CCn2c(C)cc(C(=O)CSc3nnnn3C)c2C)cc1,0%
11,O=C(c1cc2cc(Cl)cc(Cl)c2oc1=O)N1CCOCC1,0%
12,COc1cccc(-c2cc(C(=O)Nc3cc(OC)c(OC)c(OC)c3)no2)c1,0%
13,Oc1ccccc1-c1nnc(COc2ccc(Cl)cc2Cl)o1,1%
14,Cc1cc(C(=O)NCCN2CCCCC2C)n(-c2ccccc2)n1 (centres undefined),0%
15,O=C1C2CCCN2C(c2ccccc2)N1c1ccc(Cl)cc1 (centres undefined),1%
16,COc1cc2c(cc1OC)CN(Cc1nc3ccsc3c(=O)[nH]1)CC2,6%
17,CCCCCc1nnc(NC(=O)Cc2cccs2)s1,0%
18,COc1ccc(CCNC(=O)CC2COc3ccccc3O2)cc1OC (centres undefined),0%
19,COCCn1c(=O)[nH]c2cc(C(=O)N3CCN(Cc4ccc5c(c4)OCO5)CC3)ccc2c1=O,0%
